This is a sample that favours compounds with a hit; in the whole collection about 4.8% have one here.
ATXN2 expr inh = Primary qHTS for Inhibitors of ATXN expression; HEK-293 ATXN2-luciferase reporter, luminescence, 24 h; Potency, µM (doses to about 57 µM), for inactives: at the highest dose activity change, negative = inhibition, usual class: inhibitors; actives 0.72% (n = 360,000); AID 1745845, 2022; also: potency is read from the fitted curve at half-maximal effect; % is scaled to controls: 0 for no effect and ±100 for the full control effect; nearly all actives have a fitted effect of over 55% in size
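qHTS (up to 57 uM final) was run with 24 h compound exposure of reporter cells at 37 °C. Each well was multiplexed: SteadyGlo luminescence measured ATXN2-luciferase expression after a fluorogenic Gly-Phe-AFC viability readout (25 uM final).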
USP2a block = qHTS Assay for Inhibitors of Ubiquitin-specific Protease USP2a Using CHOP2 as the Reporter | actives 0.01% (n = 330,000) | Potency, µM (doses to about 38.3 µM), without a hit: at the highest dose activity change, negative = inhibition, most hits filed as inhibitors | Ubiquitin carboxyl-terminal hydrolase 2 (Homo sapiens), O75604 | USP2 core, Ub-CHOP2 coupled fluorogenic reporter, 485/531;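 also: potency is read from the fitted curve at half-maximal effect; plate controls were DMSO wells for no effect and full inhibition by NEM control for full effect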
Target sequence (O75604 whole entry, looked up): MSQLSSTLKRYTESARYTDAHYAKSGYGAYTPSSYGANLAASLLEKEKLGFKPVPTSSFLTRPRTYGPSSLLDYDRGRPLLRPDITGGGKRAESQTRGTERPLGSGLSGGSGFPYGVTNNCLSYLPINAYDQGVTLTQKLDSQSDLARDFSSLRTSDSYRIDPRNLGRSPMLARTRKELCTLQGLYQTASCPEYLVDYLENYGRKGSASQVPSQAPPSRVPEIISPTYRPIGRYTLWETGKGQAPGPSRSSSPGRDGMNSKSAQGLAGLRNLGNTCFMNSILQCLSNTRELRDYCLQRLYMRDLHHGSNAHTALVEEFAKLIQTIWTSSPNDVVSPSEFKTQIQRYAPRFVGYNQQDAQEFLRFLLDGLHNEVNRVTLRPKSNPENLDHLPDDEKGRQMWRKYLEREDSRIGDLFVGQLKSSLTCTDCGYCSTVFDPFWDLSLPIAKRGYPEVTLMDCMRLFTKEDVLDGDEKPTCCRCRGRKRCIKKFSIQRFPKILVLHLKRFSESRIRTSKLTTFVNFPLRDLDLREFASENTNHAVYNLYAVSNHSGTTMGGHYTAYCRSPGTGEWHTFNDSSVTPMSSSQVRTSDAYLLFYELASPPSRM
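USP2 core (10nM final) preincubated 30min RT with compound in 20mM Tris-HCl pH 8.0, 2mM CaCl2, 2mM beta-mercaptoethanol, 0.05% CHAPS; 25nM Ub-CHOP2 plus 25nM reporter substrate added, fluorescence (Ex485/Em531) read after 60min.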
USP1 inh = Inhibitors of USP1/UAF1: Primary Screen | Ubiquitin carboxyl-terminal hydrolase 1 (Homo sapiens), O94782 | recombinant USP1/UAF1, Ub-Rhodamine cleavage fluorescence | Potency, µM (series often up to 57.1 µM), inactives show at the highest dose activity change, negative = inhibition, usual class: inhibitors | actives 0.23% (n = 390,000) | AID 743255, 2014; also: potency is read from the fitted curve at half-maximal effect; % is scaled to controls: 0 for no effect and ±100 for the full control effect; nearly all actives have a fitted effect of over 60% in size
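USP1/UAF1 complex at 1 nM was preincubated with compound for 15 min at room temperature, then Ub-Rho substrate (150nM final) was added. Fluorescence (480/540 nm) was read kinetically, 6 reads every 60 seconds.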
ATXN viability = Viability Counterscreen for Primary qHTS for Inhibitors of ATXN expression; S2 cells (HEK-293 line with an ATXN2-luciferase reporter) viability, CellTiter-Fluor protease fluorescence, 24 h; Potency, µM (highest dose often 56.7 µM), hits mostly cytotoxic; actives 0.49% (n = 400,000); AID 651635, 2014; also: potency is read from the fitted curve at half-maximal effect; nearly all actives have a fitted effect of over 40% in size
IL1B secr inh = qHTS for Inhibitors of Inflammasome Signaling: IL-1-beta AlphaLISA Primary Screen | AID 743279, 2014 | activity change, % at 57.5 µM | actives 4.7% (n = 360,000) | THP-1 LPS/ATP IL-1B secretion, AlphaLISA, 16 h; stronger effect = lower value; in the data active = activity change below about -50%; inconclusive = mostly about -30% to -49%; also: % is scaled to controls: 0 for no effect and ±100 for the full control effect
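Secreted IL-1B measured by AlphaLISA bead assay after 16 h compound exposure of THP-1 cells; compounds (final up to 57.5 uM) added 1 h before LPS (250 ng/mL) and ATP (1.25 mM) stimulation; lower signal means less secretion.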
* hit, by the source's call; i = inactive; ? = inconclusive; / = no result given; [ ] = dose if it differs, or a comment. Unless noted, calls follow the shape of the dose curve; as a rule, active = well fitted curve in the direction sought with a large enough effect; inconclusive = small, poorly fitted or top-dose-only effect, or another doubt; inactive = no such curve, though single readings can be large; an effect the other way counts as inactive or inconclusive.

SMILES	ATXN2 expr inh	USP2a block	USP1 inh	ATXN viability	IL1B secr inh
CCOCC(O)COc1ccc(NC(=O)CC[S+](C)C)cc1 (centres undefined)	3.2%	/	/	i	/
COCCCNc1c2c3c(cccc3[nH]c1=O)C(=O)c1ccccc1-2	-38.2%	?	4.47µM*	/	12.5
CCOc1ccc(NCc2cccn2-c2nnc(N3CCC(C(=O)NCCOC)CC3)s2)cc1	/	/	-19.9%	/	/
Nc1cccc(C(=O)Nc2cccc3ncccc23)c1	-3.7%	1.9%	4.8%	i	?
COC(=O)COc1ccc(C2Nc3c(Cl)ccc(C(=O)O)c3C3C=CCC32)cc1 (centres undefined)	-20.3%[11.3 µM]	3.5%	?	i	-19.6
Cc1cc(C(=O)CCl)c(C)n1CCc1ccc(F)cc1	?	-0.2%	-22.7%	/	-58.2*
Cc1ccc(S(=O)(=O)N[C@@H](Cc2ccccc2)C(=O)CCl)cc1	?	4.3%	?	31.6µM*	-106.8*
O=C(Nc1ccccc1O)c1c(O)c2c([nH]c1=O)CCCC2	86.9%	0.0%	-14.4%	?	-67.6*
COCCNC(=S)N(CCc1c(C)[nH]c2ccc(F)cc12)Cc1cccs1	-35.9%	1.1%	-16.7%	?	?
CC(=O)Nc1ccc(S(=O)(=O)NC2=C(N3CCN(C)CC3)C(=O)c3ccccc3C2=O)cc1	/	7.3%	?	14.1µM*	16.6
COc1ccccc1CNC(=O)c1ccc(N2CCOCC2)c([N+](=O)[O-])c1	-4.7%	-6.3%	-11.1%	i	-54.9*
Cc1ccc(NS(=O)(=O)c2ccc3c(c2)n(C)c(=O)n3C)cc1	3.8%	-0.4%	-21.3%	i	-12.2
CCc1c(C)sc2nc3c(C(=O)N4CCOCC4)cc(C(=O)c4cc(F)ccc4O)cn3c(=O)c12	-20.9%	-12.6%	-26.1%	?	-75.8*
COc1cccc(C(NC(C)=O)c2nc(-c3ccc(OC)nc3)cs2)c1 (centres undefined)	9.3%	/	/	i	-73.5*
O=S(=O)(c1ccccc1)N(CC1CO1)c1cccc2ccccc12 (centres undefined)	-18.3%	4.0%	-15.1%	i	-68.6*
CCN1C(=O)/C(=C2/Sc3ccccc3N2CC)S/C1=N\c1ncn[nH]1	?	2.8%	141.6%	/	-55.5*
Cc1ccc(C)c(Nc2cc(C(=O)NCc3cccnc3)c3ccccc3n2)c1	-15.0%	-0.8%	-21.6%	?	-73.3*
CNc1nc(Nc2ccc(C)c(Cl)c2)c2cnn(C)c2n1	-26.0%	1.0%	-3.9%	i	-26.3
COc1ccc(C2CC(=O)NC(NC(=O)c3ccc(Br)cc3)=N2)c(OC)c1OC (centres undefined)	/	/	-18.8%	/	/
COc1ccc(C[C@H]2CN3C(=NC[C@@H]3Cc3ccccc3)N2CCNC(=O)c2ccc(C)c(Br)c2)cc1	22.4µM*	-0.1%	-27.7%	/	-51.8*
CCOc1ccc(OCc2ccc(C(=O)N/N=C(\C)c3ccccn3)cc2)cc1	2.82µM*	3.8%	-16.5%	?	113.3
CCn1c(=O)c2cc(C(=O)NCC(OC)OC)sc2c2ccccc21	-6.6%	7.1%	?	i	-55.8*
N=c1oc2cc(O)ccc2cc1C(=O)Nc1ccc(Br)cc1	-23.6%	0.8%	-6.9%	/	-89.9*
O=C(Nc1ccc(CN2CCOCC2)cc1)c1ccc(N2CCCC2)c([N+](=O)[O-])c1	?	2.6%	0.0%	?	-72.1*
O=C(NCc1ccncc1)c1ccc(N2CCCC2)c([N+](=O)[O-])c1	-20.8%	1.4%	-13.1%	i	-3.0
SMILES	ATXN2 expr inh	USP2a block	USP1 inh	ATXN viability	IL1B secr inh
O=C(NCc1ccccc1)[C@@H]1CCCN1C(=O)[C@@H]1CCCN1C(=O)c1cccc2ccccc12	-3.4%	/	/	i	-16.2
O=C(CN1C(=O)c2ccccc2C1=O)Nc1ccccc1	/	2.9%	-19.7%	i	33.1
COc1cccc(CNC(=O)[C@@H]2CCCN2C(=O)[C@@H]2CCCN2S(=O)(=O)c2ccc(OC)c(C)c2)c1	-15.2%	/	/	?	57.0
Cc1cnc(-n2ncc(C(=O)N(C)CC3CCCN(C)C3)c2C2CC2)nc1-c1cccs1 (centres undefined)	/	/	/	i	/
CC(=O)Nc1cccc(Oc2ncnc3scc(-c4ccccc4)c23)c1	-39.0%	1.4%	-24.1%	?	-53.3*
O=C1CCCCN1CCC(=O)N1CCOc2ccc(C(O)C3CCCCC3)cc2C1 (centres undefined)	/	/	/	i	/
C#CCOCCOCCOCCNc1nc(N2CCN(C(=O)[C@H](CCCN=C(N)N)n3cc(C(N)[C@@H](C)CC)nn3)CC2)nc(N2CCN(C(=O)[C@H](CC(N)=O)n3cc([C@@H](N)CC(N)=O)nn3)CC2)n1 (some centres undefined)	4.0%	-1.0%	-2.9%	i	11.2
CCc1ccc2oc(C(=O)NCc3ccncc3)c(C)c2c1	12.1%	1.7%	-16.8%	?	-66.4*
COc1ccc(C(=O)N/N=C(\C)c2ccccn2)cc1OC	?	2.1%	-12.3%	?	-78.9*
CCOC(=O)c1ccc(OCCOc2cccc(C)c2)cc1	-24.0%	-0.3%	-26.1%	i	19.6
O=C(O)/C=C/c1ccc(S(=O)(=O)NCc2ccco2)cc1	6.6%	0.8%	-11.3%	i	-17.8
COCCN(C(=O)c1ccco1)c1nnc(-c2ccc(OC)c(OC)c2)s1	1.0%	-0.6%	4.1%	i	-58.6*
Cc1ccc(CNC(=O)CNC(=O)c2ccc(C(C)(C)C)cc2)n1C	-4.9%	4.2%	?	i	19.5
Cc1ccc(C)c(C(C)NC(=O)CC#N)c1 (centres undefined)	/	4.9%	-11.7%	i	25.7
CCNC(=O)C1(C)CCN(C(=O)c2ccc3ccccc3c2)C1 (centres undefined)	8.3%	/	/	i	9.3
COc1ccccc1/C=C/c1nc(S(=O)(=O)c2ccccc2)c(N(C)C)o1	-3.9%	1.0%	-26.0%	i	-62.1*
O=C(Oc1ccc2ccccc2c1)c1ccco1	-7.7%	0.9%	-3.7%	i	18.2
Cc1cccc(CC(=O)NCCS(=O)(=O)N2CCN(c3cccc(Cl)c3)CC2)c1	-3.3%	-1.2%	-5.0%	i	-1.8
CC(C)n1cnc2c(NCc3ccccc3)nc(NCc3ccccc3)nc21	-10.3%	-14.9%	-16.6%	i	-14.6
Cc1cc(Br)ccc1NC(=O)CN(C)C(=O)c1cc([N+](=O)[O-])ccc1N1CCOCC1	-16.7%	0.1%	1.7%	i	-59.4*
COc1ccc(O)c(CN2CCCN(c3nc(C)c4cc(C)c(C)cc4n3)CC2)c1	/	/	/	i	/
Oc1cccc(-c2ccc3nccn3c2)c1	27.0%	/	/	i	/
CC[C@@H]1CC=C[C@H]2[C@H]1C(=O)N(Cc1ccccc1)[C@H]2c1ccoc1	?	3.8%	?	/	-106.8*
